Test [1] relates to Plasmodium falciparum Sir2 (PF13_0152, Sir2A). The experiment in a line: Plasmodium falciparum Sir2A binding compounds – biochemical, small-molecule microarray, 635 nm fluorescence, primary screen (AID 1098).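 Note: score merges spot fluorescence intensity with its signal-to-noise ratio.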 Particulars: fluorescence 635 nm, higher = more signal.
A short description of test [2]: probe aDKK1 binding to arrayed compounds – biochemical, biotinylated probe, 635/667 nm fluorescence, primary screen (AID 1099).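 Note: score merges 667nm spot fluorescence with signal to noise across triplicate slides.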 As to conditions: small-molecule microarray, higher = more signal.
Test [3] in a line: probe aCHRDL2 binding to arrayed compounds – biochemical, biotinylated probe, 635/667 nm fluorescence, primary screen (AID 1100). As to conditions: small-molecule microarray, higher = more signal.
Test [4] can be described thus: change in splice reporter luminescence, either direction, cell-based, HEK293, spliceosome inhibition project, primary screen (AID 1101).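 Note: HEK293 cells carrying a splicing-competent luciferase reporter gene; test concentration not given here.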 As to conditions: HEK293 splicing luciferase reporter, 24 h, higher = more signal, called active from +8 up or from −8 down. For orientation: Reporter assays use an easily measured gene product as a stand-in for the process of interest.

Test [5] deals with Fibroblast growth factor 10 (Homo sapiens) (UniProt O15520). The experiment in a line: compounds binding fibroblast growth factor 10 – biochemical, small-molecule microarray, 635 nm fluorescence, primary screen (AID 1102). Particulars: FGF10 binding, fluorescence 635 nm, higher = more signal.
The subject of test [6] is glycogen synthase kinase-3 (GSK3A per assay name; protocol says GSK3B). The experiment in a line: compounds binding glycogen synthase kinase-3 – biochemical, small-molecule microarray, 635 nm fluorescence, GSK3A, primary screen (AID 1103). Note: the record names both GSK3A and GSK3B. As to conditions: fluorescence 635 nm, higher = more signal.
Test [7] concerns the target Epidermal growth factor receptor (Homo sapiens) (UniProt P00533). The experiment in a line: compounds binding epidermal growth factor receptor – biochemical, small-molecule microarray, 635 nm fluorescence, primary screen (AID 1104).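 Note: score merges 667 nm emission intensity with spot signal to noise over triplicate slides.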 As to conditions: EGFR binding, higher = more signal.
The target of test [8] is Follistatin-related protein 3 (Homo sapiens) (UniProt O95633). The experiment in a line: compounds binding follistatin-related protein 3 – biochemical, small-molecule microarray, 635 nm fluorescence, primary screen (AID 1105).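 Note: score merges emission near 667 nm and signal to noise per printed spot across three slides.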 Particulars: FSTL3 binding, higher = more signal.
Test [9] concerns the target Dickkopf-related protein 1 (Homo sapiens) (UniProt O94907). The experiment in a line: small molecules binding DKK1 protein – biochemical, small-molecule microarray, 635 nm fluorescence scan, primary screen (AID 1106).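 Note: score merges emission near 667 nm with signal to noise over three replicate slides.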 As to conditions: higher = more signal.
Test [10] concerns Inhibin beta A chain (activin A). The experiment in a line: small molecules binding activin A – biochemical, small-molecule microarray, 635 nm fluorescence scan, primary screen (AID 1107).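 Note: mouse activin A protein probed at 4.33 µg/mL on printed slides; score merges bound-protein fluorescence near 667 nm with spot signal-to-noise.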 As to conditions: INHBA, higher = more signal.
Test [11] relates to Human papillomavirus type 1a protein E7 (residues 44-93). The experiment in a line: small molecules binding HPV E7 44-93 – biochemical, small-molecule microarray, residues 44-93, 635 nm fluorescence, primary screen (AID 1108).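 Note: E7 fragment applied at 1 µg/mL in TBST for 1 h at 4 C; score combines spot fluorescence with its signal to noise ratio.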 Particulars: fluorescence 635 nm, higher = more signal.
Test [12] is described as follows: hepatitis C replication reporter changes, two-sided – Huh7 cells, luciferase reporter, HCV replication inhibitor project, primary screen (AID 1109).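 Note: huh7 hepatoma cells harbouring a luciferase neomycin HCV replicon reporter; luciferase luminescence as measure of HCV replicon replication; test concentration not given here.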 As to conditions: Huh7 HCV replicon luciferase reporter, 48 h; higher = more signal.
In test [13] the target is Left-right determination factor 2 (Homo sapiens) (UniProt O00292). The experiment in a line: small molecules binding LEFTY2 protein – biochemical, small-molecule microarray, 635 nm fluorescence scan, primary screen (AID 1110). As to conditions: higher = more signal.
In test [14] the target is Calmodulin-1 (Homo sapiens) (UniProt P0DP23). The experiment in a line: small molecules binding calmodulin-1 with EGTA – biochemical, small-molecule microarray, Cy5-labelled CALM1, profiling panel (AID 1111).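 Note: labelled calmodulin applied in Tris saline Tween buffer holding calcium plus EGTA and DTT.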 As to conditions: Cy5-CALM1 binding fluorescence, higher = more signal.
For test [15] the target is unchanged. The experiment in a line: small molecules binding Ca-loaded calmodulin-1 – biochemical, small-molecule microarray, Cy5-labelled CALM1, plus calcium, artefact control for SMM control-protein annotation, profiling panel (AID 1112).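 Note: score merges spot fluorescence with signal to noise from triplicate slides.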 As to conditions: Cy5-CALM1 binding fluorescence, higher = more signal.
Test [16] is described as follows: probe aWnt5a binding to arrayed compounds – biochemical, biotinylated probe, 635/667 nm fluorescence, primary screen (AID 1113).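 Note: score merges 667 nm fluorescence intensity with signal-to-noise per printed feature.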 Particulars: small-molecule microarray, higher = more signal.
A short description of test [17]: probe aShh binding to arrayed compounds – biochemical, biotinylated probe, 635/667 nm fluorescence, primary screen (AID 1114).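 Note: probe is biotin-labelled aShh protein from a stem cell growth factor screen; measures binding of labelled protein to compounds printed on the slide; score merges feature fluorescence at 667 nm with signal-to-noise.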 As to conditions: small-molecule microarray, higher = more signal.
The nature of test [18]: probe aNog binding to arrayed compounds – biochemical, biotinylated probe, 635/667 nm fluorescence, primary screen (AID 1115).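 Note: probe is biotinylated aNog protein used at 0.15 µg/mL for 1 h at 4 C; z-score combines 667 nm fluorescence of each spot with its signal to noise.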 Particulars: small-molecule microarray, higher = more signal.
The target in test [19] is Torsin-1A-interacting protein 1 (Homo sapiens) (UniProt Q5JTV8). The experiment in a line: compound microarray binding of lysate hLAP1 – cell lysate, small-molecule microarray, COS7 lysate, 635/667 nm fluorescence, primary screen (AID 1116). Particulars: 635 nm fluorescence, higher = more signal.
The target of test [20] is Alpha-bungarotoxin (Bungarus multicinctus) (UniProt P60615). The experiment in a line: compounds binding labelled alpha-BTX control protein – biochemical, small-molecule microarray, Alexa647 label, 635/667 nm fluorescence, artefact control for SMM control protein annotation, profiling panel (AID 1117). Particulars: alpha-BTX-A647 binding fluorescence, higher = more signal.

Calls of active or inactive are those of the source.

Follistatin-related protein 3 (Homo sapiens), sequence (O95633 whole entry, looked up): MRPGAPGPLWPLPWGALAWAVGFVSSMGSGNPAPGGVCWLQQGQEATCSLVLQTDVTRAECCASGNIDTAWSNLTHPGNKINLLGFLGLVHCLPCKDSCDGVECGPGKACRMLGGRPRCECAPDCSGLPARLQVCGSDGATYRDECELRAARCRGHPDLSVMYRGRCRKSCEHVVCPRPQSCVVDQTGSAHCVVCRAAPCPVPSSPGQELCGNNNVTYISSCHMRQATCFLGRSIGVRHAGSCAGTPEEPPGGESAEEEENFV
Epidermal growth factor receptor (Homo sapiens), sequence (P00533 whole entry, looked up): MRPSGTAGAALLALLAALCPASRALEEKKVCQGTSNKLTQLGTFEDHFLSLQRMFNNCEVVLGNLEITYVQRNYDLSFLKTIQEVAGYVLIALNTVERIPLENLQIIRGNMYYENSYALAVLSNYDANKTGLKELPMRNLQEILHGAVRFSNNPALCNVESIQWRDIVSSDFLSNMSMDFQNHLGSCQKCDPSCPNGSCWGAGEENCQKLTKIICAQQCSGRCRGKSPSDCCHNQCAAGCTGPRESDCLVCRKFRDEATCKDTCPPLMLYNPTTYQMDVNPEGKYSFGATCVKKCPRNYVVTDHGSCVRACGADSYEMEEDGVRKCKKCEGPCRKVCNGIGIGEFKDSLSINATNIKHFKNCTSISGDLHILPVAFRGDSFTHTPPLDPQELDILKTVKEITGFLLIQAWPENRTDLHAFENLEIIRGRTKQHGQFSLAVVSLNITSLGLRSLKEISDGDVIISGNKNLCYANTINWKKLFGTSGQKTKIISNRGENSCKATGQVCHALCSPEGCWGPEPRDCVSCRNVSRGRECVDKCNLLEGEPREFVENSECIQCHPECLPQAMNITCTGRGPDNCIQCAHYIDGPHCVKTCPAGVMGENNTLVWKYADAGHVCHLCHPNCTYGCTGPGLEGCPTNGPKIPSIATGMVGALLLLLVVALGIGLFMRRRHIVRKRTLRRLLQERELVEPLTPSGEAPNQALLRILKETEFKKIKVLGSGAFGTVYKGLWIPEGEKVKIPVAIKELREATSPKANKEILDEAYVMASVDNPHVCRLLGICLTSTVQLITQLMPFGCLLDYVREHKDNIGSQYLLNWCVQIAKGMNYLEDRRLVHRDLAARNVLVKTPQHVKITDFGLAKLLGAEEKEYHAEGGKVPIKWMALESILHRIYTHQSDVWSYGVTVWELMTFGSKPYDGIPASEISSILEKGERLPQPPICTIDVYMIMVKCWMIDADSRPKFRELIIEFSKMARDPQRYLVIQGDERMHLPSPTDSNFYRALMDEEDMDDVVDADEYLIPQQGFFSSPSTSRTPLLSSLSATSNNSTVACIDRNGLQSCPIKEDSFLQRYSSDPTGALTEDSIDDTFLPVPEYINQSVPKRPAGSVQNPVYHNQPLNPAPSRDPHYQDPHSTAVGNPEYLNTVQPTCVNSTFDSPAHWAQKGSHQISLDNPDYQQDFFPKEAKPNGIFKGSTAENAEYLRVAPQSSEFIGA
Torsin-1A-interacting protein 1 (Homo sapiens), sequence (Q5JTV8 whole entry, looked up): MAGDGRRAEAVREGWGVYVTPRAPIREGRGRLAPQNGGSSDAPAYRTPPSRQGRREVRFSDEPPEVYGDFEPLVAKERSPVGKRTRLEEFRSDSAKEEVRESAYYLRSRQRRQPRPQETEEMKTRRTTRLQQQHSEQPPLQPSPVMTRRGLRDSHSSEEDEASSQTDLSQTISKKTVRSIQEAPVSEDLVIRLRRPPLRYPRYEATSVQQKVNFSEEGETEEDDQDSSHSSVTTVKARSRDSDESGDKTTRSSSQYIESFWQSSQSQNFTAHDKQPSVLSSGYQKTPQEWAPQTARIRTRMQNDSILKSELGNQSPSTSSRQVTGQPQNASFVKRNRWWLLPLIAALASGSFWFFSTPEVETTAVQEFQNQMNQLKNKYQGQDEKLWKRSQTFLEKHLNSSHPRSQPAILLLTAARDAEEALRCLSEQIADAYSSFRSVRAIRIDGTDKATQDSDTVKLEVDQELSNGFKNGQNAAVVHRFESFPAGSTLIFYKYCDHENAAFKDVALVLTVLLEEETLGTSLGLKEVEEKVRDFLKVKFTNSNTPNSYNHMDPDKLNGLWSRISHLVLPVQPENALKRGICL
Left-right determination factor 2 (Homo sapiens), sequence (O00292 whole entry, looked up): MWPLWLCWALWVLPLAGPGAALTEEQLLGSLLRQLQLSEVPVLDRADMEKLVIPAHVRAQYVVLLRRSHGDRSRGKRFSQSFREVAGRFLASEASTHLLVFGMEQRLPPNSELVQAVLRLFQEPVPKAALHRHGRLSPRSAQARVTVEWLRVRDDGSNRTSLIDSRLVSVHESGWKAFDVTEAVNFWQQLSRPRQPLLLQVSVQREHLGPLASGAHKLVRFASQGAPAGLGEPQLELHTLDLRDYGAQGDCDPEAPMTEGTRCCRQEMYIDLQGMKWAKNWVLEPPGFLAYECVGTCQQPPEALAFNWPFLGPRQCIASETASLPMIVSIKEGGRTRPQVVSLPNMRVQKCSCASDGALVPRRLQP
Fibroblast growth factor 10 (Homo sapiens), sequence (O15520 whole entry, looked up): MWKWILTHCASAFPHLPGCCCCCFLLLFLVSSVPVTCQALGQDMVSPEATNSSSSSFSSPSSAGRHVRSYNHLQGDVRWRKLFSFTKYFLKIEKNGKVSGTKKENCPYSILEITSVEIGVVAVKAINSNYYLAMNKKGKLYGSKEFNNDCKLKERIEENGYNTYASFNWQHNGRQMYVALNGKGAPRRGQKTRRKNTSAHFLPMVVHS
Dickkopf-related protein 1 (Homo sapiens), sequence (O94907 whole entry, looked up): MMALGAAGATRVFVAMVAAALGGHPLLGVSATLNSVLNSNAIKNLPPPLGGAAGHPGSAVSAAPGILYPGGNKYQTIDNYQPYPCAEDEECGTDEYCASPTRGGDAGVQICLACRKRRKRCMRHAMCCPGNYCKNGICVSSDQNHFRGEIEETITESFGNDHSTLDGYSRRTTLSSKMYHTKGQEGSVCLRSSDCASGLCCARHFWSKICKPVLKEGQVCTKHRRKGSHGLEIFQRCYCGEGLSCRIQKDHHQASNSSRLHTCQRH
Alpha-bungarotoxin (Bungarus multicinctus), sequence (P60615 whole entry, looked up): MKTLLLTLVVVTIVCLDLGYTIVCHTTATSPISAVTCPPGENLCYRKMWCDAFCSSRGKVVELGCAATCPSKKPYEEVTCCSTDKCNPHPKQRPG

Consider `COC(=O)[C@H](C)NC(=O)CCC1CC(OC(=O)NCCc2ccc(F)cc2)CC2(CCCC(COC(=O)NCCc3ccc(Cl)cc3)O2)O1` (stereo not given in full), for which the composite z-score in [1] is 0.316; in test [2], 0.0144; in [3], -0.615; in test [5], 1.07; in test [6], 0.987; in test [7] it was 0.344. In addition, the composite z-score in test [8] is 1.29; in [9], 1.05; in [10] it was 0.0063; in test [11], 1.29; in [13], 1.2; in test [14], 0.922. Also, the composite z-score in [15] was 0.232; in test [16], -0.224; in test [17], -0.138; in [18], -0.299; in [19], 0.428; in test [20] it was 0.763. Besides, the z-score in test [4] was -0.137 (inactive); in test [12], -0.0845.
On to `CO[C@H]1O[C@H](CO)[C@@H](OC(=O)Nc2ccc(C#N)cc2)[C@H](OC(=O)c2cc3ccccc3[nH]2)[C@H]1OC(=O)c1cc2ccccc2[nH]1`, for which the composite z-score in test [1] is 1.19; in [2], 0.149; in [3], 0.19; in test [5] it was 0.747; in test [6], 1.16; in [7] it was 0.119. Besides, the composite z-score in test [8] is 0.588; in [9], 0.295; in test [10], 0.354; in [11] it was 1.33; in test [13], 0.339; in test [14], 2.07. Further, the composite z-score in [15] is 0.299; in test [16], -0.206; in [17], -0.0769; in test [18], 0.569; in test [19], 2.09; in [20], 2.63. Moreover, the values for the z-score in test [4] and in [12] were -0.561 (inactive) and -2.2, respectively.
With `CCCC[C@@H](O)C1=C(C)C[C@H]2C(=O)N(Cc3ccccc3)C(=O)[C@H]2[C@H]1CO`, the composite z-score was 0.222 in test [1]; -0.407 in test [2]; -0.494 in test [3]; 0.264 in test [5]; -0.0254 in test [6]; 0.464 in test [7]. Also, the composite z-score was 0.449 in test [8]; 0.524 in test [9]; 0.899 in [10]; -0.101 in [11]; 0.521 in test [13]; -0.349 in test [14]. In addition, the composite z-score was -0.611 in test [15]; -0.0478 in test [16]; -0.0553 in [17]; -0.158 in test [18]; 0.503 in [19]; -0.227 in test [20]. For the same compound, the figures for the z-score in test [4] and in test [12] were 0.0445 (inactive) and 0.156, respectively.
Take `C#CCCCON=C1C[C@@H](O)[C@@H](O)[C@@H]2[C@@H]3C(=O)N(Cc4ccccc4)C(=O)[C@@H]3CC[C@H]12`: the composite z-score in test [1] was 1.43; in [2], -0.369; in [3], -0.417; in test [5], 0.388; in test [6] it was 0.147; in [7] it was 1.03. For the same compound, the composite z-score in test [8] was 0.29; in [9], 0.525; in [10], 0.269; in [11] it was 0.154; in [13] it was 0.451; in test [14] it was -0.0441. Moreover, the composite z-score in [15] was -0.273; in test [16] it was -0.154; in [17] it was -0.138; in test [18], -0.0245; in [19], 0.28; in [20], 0.234. Also, the z-score is -0.658 (inactive) in [4] and -1.08 in test [12].
`CN(C)CCCNC(=O)[C@@H]1c2ccccc2C(=O)N(Cc2ccccc2)[C@H]1c1ccc(CO)cc1`: the composite z-score in [1] is 0.0072; in [2], 0.189; in [3] it was 0.341; in test [5], -0.952; in test [6], -0.383; in [7], -0.254. Also, the composite z-score is 0.433 in test [8]; -0.354 in [9]; 1.33 in [10]; -0.176 in test [11]; 0.186 in test [13]; -0.177 in [14]. Moreover, the composite z-score in test [15] is -0.981; in test [16], -0.0527; in test [17], -0.281; in test [18], 0.366; in test [19] it was -0.668; in test [20], -0.261. Also, the z-score is -0.00771 (inactive) in test [4] and -1.24 in test [12].
In the case of `CN(C)C(=O)[C@@]1(Cc2ccccc2)N=C(c2ccc(OCCCO)cc2)O[C@H]1c1ccccc1CN=[N+]=[N-]`, the composite z-score in test [1] was 1.2; in test [2] it was 1.44; in [3], 1.35; in [5], 1.47; in test [6] it was 0.777; in test [7], -0.194. Further, the composite z-score in test [8] is 0.732; in [9], 0.0591; in [10], 0.784; in test [11] it was 1.1; in test [13], -0.068; in test [14], 2.47. In addition, the composite z-score in [15] is 1.26; in test [16] it was 0.313; in test [17], 0.64; in [18], -0.18; in test [19], 2.95; in [20], 2.62. The z-score in test [4] is 0.32 (inactive); in [12], -2.14.
